We go through 37 molecules from PubChem BioAssay (NCATS).

Each structure is given as a SMILES string. Records with an inconclusive call do not appear. Where a call stands in place of a potency, no number is given. Calls of active or inactive are those of the source. Calls come from the whole dose curve; as a rule, active = well fitted inhibition curve with a large enough effect; inconclusive = small, poorly fitted or top-dose-only effect; inactive = no such curve, though single readings can be large or run the other way. Where a SMILES comes first, the peptide text is derived from it.

The first assay can be described thus: qHTS assay for measurement of the activity of small molecule inhibitors on Zika virus induced Caspase-3 activity in human iPSC derived neural progenitor cells (hNPCs) (AID 1224857). Note: nearly all actives have a fitted effect of over 65% in size. As to conditions: hNPCs ZIKV-induced caspase-3/7, Caspase-Glo luminescence, 6 h; series mostly up to 45.7 µM. In short, it runs like this:
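Zika virus (2 FFU/cell) infection of human iPSC-derived NPCs, 6 h, following 1 h compound preincubation. Read-out: Caspase-Glo 3/7 luminescence.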
Consider `CCOc1ncc(F)c(=O)[nH]1`, for which the Potency entry is “inactive”. As to `O=C(c1cc(O)c(O)c(O)c1)c1ccc(O)c(O)c1O`, the Potency result is “inactive”. For the molecule `CCC(=O)O[C@]1(C(=O)COC)[C@@H](C)C[C@H]2[C@@H]3CCC4=CC(=O)C=C[C@]4(C)C3(F)[C@@H](O)C[C@@]21C` (some centres not stated), the Potency entry is “inactive”. On to `O=C(CCCCCCCCC#CI)Oc1ccccc1`, for which the Potency result was “inactive”.

With `CC(=O)N[C@@H](CO)C(=O)N[C@@H](CC(=O)O)C(=O)N[C@@H](CCCCN)C(=O)N1CCC[C@H]1C(=O)O` (Ac-SDKP-OH), the Potency entry is “inactive”.

The nature of a further assay: qHTS assay for measurement of the activity of small molecule inhibitors on Zika virus induced Caspase-3 activity in human astrocytoma cells (AID 1224859). The settings on record: SNB-19 ZIKV-induced caspase-3/7, luminescence, 6 h; series mostly up to 45.7 µM. Put shortly: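 Caspase activation in ZIKV-infected SNB-19 cells (2 FFU/cell, 6 h) measured by Caspase-Glo 3/7 luminescence after 30 min RT; compound pre-incubated 1 h; normalised to uninfected and infected controls.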
Take `CCCCN(CCN(CCCC)C(=O)N1CCOCC1)C(=O)N1CCOCC1`: the result was inactive. Same read-out and setting: for `CCC(CN)=C(c1ccccc1)c1ccccc1` the value was “inactive”; for `CC[N+]1(CC)CCC(=C(c2ccccc2)c2ccccc2)C1C` (configuration not stated), “inactive”; for `O=C(O)CCCC[P+](c1ccccc1)(c1ccccc1)c1ccccc1`, “inactive”. For `OC1(c2ccc(Cl)c(C(F)(F)F)c2)CCN(CCCC(c2ccc(F)cc2)c2ccc(F)cc2)CC1`, the call was inactive. `CCCCC(O)/C=C(C)/C=C/C=C/C(=O)N1CCCC1=O` (configuration not stated): the molecule was called inactive.

For `COC(=O)c1cc(S(N)(=O)=O)ccc1OC`, the molecule was called inactive. Take `CCCCCOc1ccc(C2SC(=O)NC2=O)cc1OCC` (configuration not stated): the molecule was classed as inactive.

With `CO/N=C(\C(=O)O)c1csc(NC(=O)CCl)n1`, the molecule was classed as inactive. Consider `NC(=O)NS(=O)(=O)c1ccc(Cl)cc1`, for which the molecule was classed as inactive. Turning to `COc1ccc([C@@H]2Sc3ccccc3NC(=O)[C@@H]2O)cc1`, the result was inactive.

In the case of `CO/N=C(/C(=O)N[C@@H]1C(=O)N2C(C(=O)O)=C(Cn3nnc(C)n3)CS[C@H]12)c1csc(N)n1`, the result was inactive. Same read-out and setting: for `CCS(=O)(=O)c1ccc(OC)c(C(=O)OC)c1` the value was “inactive”; for `CC(=O)Nc1ccn(C2COC(COC(=O)c3ccccc3)O2)c(=O)n1` (configuration not stated), “inactive”.

With `CC(=O)/C=C/C=C1/C2CCC(C2)C1(C)C` (configuration not stated), the result was inactive. In the case of `C#CC(C)(CC)OC(=O)c1ccccc1C(=O)O` (configuration not stated), the call was inactive. On to `COc1ccc(/C(C)=C/C(=O)O)c(OC)c1`, for which the molecule was classed as inactive. The same measure, in the same setting: the entry for `CCC(C(=O)OCCN1CCOC(c2ccccc2)C1C)c1ccccc1` (configuration not stated) is “inactive”. For the molecule `C=CC[N+]1([C@H]2C[C@H]3[C@@H]4CC[C@H]5C[C@H](OC(C)=O)[C@@H](N6CCCCC6)C[C@]5(C)[C@H]4CC[C@]3(C)[C@H]2OC(=O)CC)CCCCC1`, the molecule was classed as inactive. In the case of `[O-][n+]1cccc(/C(Cl)=N/OC[C@@H](O)CN2CCCCC2)c1`, the outcome was inactive. Turning to `CC(C)=CCNc1ncnc2c1ncn2[C@@H]1O[C@H](CO)[C@@H](O)[C@H]1O`, the outcome was inactive. In the case of `Cc1ccc(C(C)OC(=O)C2(C)CCC(C(=O)O)C2(C)C)cc1` (configuration not stated), the call was inactive. On to `CCC1(c2cnc[nH]2)Cc2ccccc2C1`, for which the molecule was classed as inactive.

On to `CCCCCCn1c(=O)c2c(ncn2C)n(C)c1=O`, for which the outcome was inactive. For the molecule `CC(=O)N1CCN(c2ccc(O)cc2)CC1`, the call was inactive. On the same count and under the same terms, for `OC1(c2ccccc2)CCNCC1` the value was “inactive”; for `CCOC(=O)c1ccc(OCCN2C[C@H](O)[C@@H](O)[C@H](O)[C@H]2CO)cc1`, “inactive”. The same measure, in the same setting: for `COc1cc(NS(=O)(=O)c2ccc(N)cc2)nc(C)n1` the value was “inactive”; for `COc1cc(OC)nc(O[C@H](C(=O)O)C(OC)(c2ccccc2)c2ccccc2)n1`, “inactive”; for `COc1ccc2cc(C=O)ccc2c1`, “inactive”. As to `COc1ccc2c(c1)CCCC2=O`, the call was inactive.

As for `COC(=O)CCCCC(CCSS/C(CCO)=C(\C)N(C=O)Cc1cnc(C)nc1N)SC(C)=O` (configuration not stated), the molecule was called inactive. Regarding `CCOc1ncc(F)c(=O)[nH]1`, the molecule was classed as inactive. For `O=C(c1cc(O)c(O)c(O)c1)c1ccc(O)c(O)c1O`, the molecule was called inactive.

In the case of `CCC(=O)O[C@]1(C(=O)COC)[C@@H](C)C[C@H]2[C@@H]3CCC4=CC(=O)C=C[C@]4(C)C3(F)[C@@H](O)C[C@@]21C` (some centres not stated), the outcome was inactive.

With `O=C(CCCCCCCCC#CI)Oc1ccccc1`, the outcome was inactive. Still for that read-out and setting: the entry for `CC(=O)N[C@@H](CO)C(=O)N[C@@H](CC(=O)O)C(=O)N[C@@H](CCCCN)C(=O)N1CCC[C@H]1C(=O)O` (Ac-SDKP-OH) is “inactive”.
